# Test results published in PubChem BioAssay (NCI).
# Compounds without any hit were thinned out: in the full panel of roughly 83,000, 20% have a hit.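 Method: cells in 96-well plates; compound added at one concentration; 48 h incubation; percent growth measured; values under 10 scored active.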 Values without a mark were called inactive. Active and inactive are the calls of the source.
# Tested on: HL-60(TB) leukemia
# Experiment: NCI-60 one-dose screen, 48 h (100 = growth as untreated, 0 = no growth, -100 = all killed)
# Details: 10 µM unless noted
row,SMILES,growth
1,O=[N+]([O-])c1cc([N+](=O)[O-])c(N2CCCC2)cc1NN=C(c1ccc(O)cc1)c1ccc(O)cc1,122%
2,O=C(Nc1ccc(N2CCCCC2)c(Cl)c1)c1ccc(Br)o1,46.3%
3,c1ccc2[nH]c(-c3ccc(OCCCCCOc4ccc(-c5nc6ccccc6[nH]5)cc4)cc3)nc2c1,-45.7% (active)
4,CCCCCCCCCCCCCCCCCC(=O)NCCNC(=O)CCCCCCCCCCCCCCCCC,67.8%
5,CC1(C)C(=NO)C(C)(C)C1=NO,113%
6,O=C(NNc1nc(Cl)nc(N2CCN(C(c3ccccc3)c3ccccc3)CC2)n1)c1ccccc1,-22.5% (active)
7,CCCCN(CCCC)CCCN=c1nc2c(c(N)n1-c1ccccc1)c(=S)n(-c1ccccc1)c(=S)n2-c1ccccc1,-74.8% (active)
8,COc1ccc(COC(=O)CC(C)C)cc1,99.7%
9,CC(=O)[C@@H]1CC[C@]2(C(=O)O)CC[C@]3(C)[C@H](CC[C@@H]4[C@@]5(C)Cc6c([nH]c7ccccc67)C(C)(C)[C@@H]5CC[C@]43C)[C@@H]12,53.4%
10,CCOC(=O)C(Cc1ccccc1)n1c(O)c(C=Nc2ccc(C(=O)OCCN(CC)CC)cc2)sc1=O (stereo not given),97.8%
11,O=C(NCc1ccccc1)C1CN(c2ccc(Cl)cc2)N(c2ccc(Cl)cc2)C1=O (stereo not given),81.7%
12,c1ccc2cc(C[n+]3ccn(CCCCCCCn4cc[n+](Cc5ccc6ccccc6c5)c4)c3)ccc2c1,32.9%
13,CCOc1ccc(-c2cnnn2-c2nonc2-n2cccc2)cc1,-23.8% (active)
14,Cc1ccc2nc3c(cc2c1)CSc1nnc(-c2ccc[nH]c2=S)n1N3,102%
15,O=[N+]([O-])c1ccc(N/N=C\c2ccccc2[N+](=O)[O-])nc1,109%
16,COc1ccc(C(=O)NC(=O)Nc2ccc3c(c2)NC(=O)/C3=C\c2[nH]c(C)c(CCC(=O)O)c2C)c(F)c1,43.2%
17,CN1CCN(CC(=O)Nc2cccc(-n3cc(-c4ccncc4)c(-c4ccc(Cl)c(O)c4)n3)c2)CC1,5.27% (active)
18,C1CCCCNCCC1,114%
19,[O-][n+]1c(Cl)cc(Cl)c2ccccc21,84.9%
20,CC(C)(C)OC(=O)N1CCc2c(sc3ncnc(N/N=C/c4ccccc4Br)c23)C1,94.8%

row,SMILES,growth
1,COc1ccc(NC(=O)Cc2nc3nc4sc(C)c(C)c4c(=O)n3[nH]2)cc1,109%
2,CCCCCCCCCCCCCCCCCCOCC(COP(=O)([O-])OCC[N+](C)(C)C)OC (stereo not given),46.4%
3,COc1ccc2c(CCc3ccc(Cl)cc3)c3[n+](cc2c1OC)CCc1cc2c(cc1-3)OCO2,10%
4,C=C(C)[C@@H]1CC[C@]2(C(=O)O)CC[C@]3(C)[C@H](CC[C@@H]4[C@@]5(C)C[C@@H](CC#Cc6ccc(C(C)=O)s6)[C@H](O)C(C)(C)[C@@H]5CC[C@]43C)[C@@H]12,54%
5,Cc1ccc(C(=O)c2ccc(CC(=O)NN3C(=O)c4ccccc4C3=O)n2C)cc1,100%
6,Cc1cc(C)c(S(=O)(=O)/N=c2/n(-c3ccccc3)nc3n2CCN3C2=NCCN2)c(C)c1,82.8%
7,Nc1cc(Br)cc2c1[nH]c(=O)c1ccccc12,91.6%
8,COc1cc(-c2nn(-c3cccc(NC(=O)c4ccc(N5CCOCC5)c(C(F)(F)F)c4)c3)cc2-c2ccncc2)ccc1Cl,-8.08% (active)
9,COc1ccc(C(=O)Nc2nc(-c3ccc(Cl)cc3)cs2)cc1,105%
10,N=C(N)c1ccc(-c2ccc(-c3ccc(Cl)c(Cl)c3)o2)cc1,-45.5% (active)
11,COC1(CC[C@@H](C)COC2OC(CO)C(O)C(O)C2O)O[C@H]2C[C@H]3[C@@H]4CC=C5C[C@@H](OC6OC(CO)C(OC7OC(C)C(O)C(O)C7O)C(O)C6OC6OC(C)C(O)C(O)C6O)CC[C@]5(C)[C@H]4CC[C@]3(C)[C@H]2[C@@H]1C (stereo not given in full),27.1%
12,CCN(CC)CCOc1ccc(C(=O)/C=C\c2ccc(Cl)cc2Cl)cc1,-29.2% (active)
13,O=C(c1ccccc1)C(Br)C(Br)c1ccccc1 (stereo not given),39.5%
14,CCCCCOC(=O)c1ccccc1O,99.4%
15,CC1(C)CC(=O)C2=C(C1)OC1=C(C(=O)CC(C)(C)C1)C2c1ccc(OCc2cn(-c3ccc(F)cc3F)nn2)cc1,42.2%
16,COc1ccc(C(O)c2cc3c(N)c(C(=O)Nc4cccc(Br)c4C)sc3nc2C)cc1 (stereo not given),-41% (active)
17,COC(CCCl)c1ccc(Cl)cc1 (stereo not given),94.2%
18,CCCCCCC(C)c1ccccc1O (stereo not given) (tested in a mixture with another compound),113%
19,Fc1ccc(Nc2ccc3c(OCCCN4CCOCC4)cccc3n2)cc1F,85.3%
20,CCN1CCN(CCOc2ccc(CNc3ccc4nc(CCC5CCCCC5)[nH]c4c3)cc2)CC1,-12.7% (active)
